Data from PubChem BioAssay AID1159580 (chemical genetic matrix, 2015).
About 2,000 (36%) of roughly 5,500 compounds were called active. Another 18% or so got no clear call; they are omitted. Cut-off read from the data, not from the text of the source: active = normalized growth mostly below about 0.91 (no sharp cut-off); inconclusive = no clear call, values can overlap the other calls; inactive = mostly above about 0.92. Some of the results follow.

Test: chemical genetic growth profiling, strain panel (AID 1159580);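 note: tested at 20 µM; growth read once vehicle control cultures reached saturation at 30 °C; 1 = growth at the plate median or of vehicle wells; lower values mean less growth of the strain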
Conditions: growth OD

Measured: normalized growth

CC(=O)OC1CC(OC(C)=O)C2(C)C(CC(OC(C)=O)C3(C)C4=CC(=O)OC(=O)C4(C)CCC32)C1(C)C (stereo unspecified)
inactive: S. cerevisiae deletion strains, locus YBR021W, strain FUR4, hits give low values 1.01 | S. cerevisiae deletion strains, locus YBR229C, strain ROT2, hits give low values 1 | S. cerevisiae deletion strains, locus YCL029C, strain bik1, hits give low values 1 | S. cerevisiae deletion strains, locus YDL035C, strain GPR1, hits give low values 1.01 | S. cerevisiae deletion strains, locus YDL074C, strain BRE1, hits give low values 1.02 | S. cerevisiae deletion strains, locus YDL101C, strain DUN1, hits give low values 1.02 | S. cerevisiae deletion strains, locus YDL134C, strain PPH21, hits give low values 1.02 | S. cerevisiae deletion strains, locus YDL185W, strain tfp1, hits give low values 1.01 | S. cerevisiae deletion strains, locus YDL192W, strain arf1, hits give low values 0.982 | S. cerevisiae deletion strains, locus YDR101C, strain arx1, hits give low values 0.996 | S. cerevisiae deletion strains, locus YDR150W, strain NUM1, hits give low values 1.01 | S. cerevisiae deletion strains, locus YDR162C, strain NBP2, hits give low values 1.01 | S. cerevisiae deletion strains, locus YDR318W, strain mcm21, hits give low values 0.99 | S. cerevisiae deletion strains, locus YDR388W, hits give low values 1.01 | S. cerevisiae deletion strains, locus YDR502C, strain sam2, hits give low values 1.02 | S. cerevisiae deletion strains, locus YER110C, hits give low values 1 | S. cerevisiae deletion strains, locus YER155C, strain BEM2, hits give low values 0.993 | S. cerevisiae deletion strains, locus YER167W, strain BCK2, hits give low values 0.995 | S. cerevisiae deletion strains, locus YGL078C, strain dbp3, hits give low values 1.03 | S. cerevisiae deletion strains, locus YGL086W, strain mad1, hits give low values 0.998 | S. cerevisiae deletion strains, locus YGL248W, strain PDE1, hits give low values 1.03 | S. cerevisiae deletion strains, locus YGR078C, strain PAC10, hits give low values 1.04 | S. cerevisiae deletion strains, locus YGR135W, strain pre9, hits give low values 1.06 | S. cerevisiae deletion strains, locus YGR252W, strain gcn5, hits give low values 1.03 | S. cerevisiae deletion strains, locus YHR030C, strain SLT2, hits give low values 0.999 | S. cerevisiae deletion strains, locus YHR079C, strain IRE1 (second series), hits give low values 1 | S. cerevisiae deletion strains, locus YHR094C, strain hxt1, hits give low values 1.01 | S. cerevisiae deletion strains, locus YHR129C, strain ARP1, hits give low values 1.01 | S. cerevisiae deletion strains, locus YHR200W, strain rpn10, hits give low values 1.01 | S. cerevisiae deletion strains, locus YIL066C, strain RNR3, hits give low values 0.99 | S. cerevisiae deletion strains, locus YIL073C, strain SPO22, hits give low values 1.04 | S. cerevisiae deletion strains, locus YIL125W, strain kgd1, hits give low values 0.993 | S. cerevisiae deletion strains, locus YIR030C, strain dcg1, hits give low values 0.999 | S. cerevisiae deletion strains, locus YJL095W, strain BCK1, hits give low values 1.04 | S. cerevisiae deletion strains, locus YJL134W, strain LCB3, hits give low values 0.997 | S. cerevisiae deletion strains, locus YJL168C, strain set2, hits give low values 1 | S. cerevisiae deletion strains, locus YJL187C, strain SWE1 (second series), hits give low values 1.04 | S. cerevisiae deletion strains, locus YJR043C, strain POL32, hits give low values 0.99 | S. cerevisiae deletion strains, locus YJR075W, strain HOC1, hits give low values 1.01 | S. cerevisiae deletion strains, locus YKL009W, strain mrt4, hits give low values 0.992 | S. cerevisiae deletion strains, locus YKL068W, hits give low values 1.01 | S. cerevisiae deletion strains, locus YKL085W, strain MDH1 (second series), hits give low values 0.987 | S. cerevisiae deletion strains, locus YKL085W, strain MDH1, hits give low values 0.987 | S. cerevisiae deletion strains, locus YKL190W, strain CNB1, hits give low values 1.01 | S. cerevisiae deletion strains, locus YKR001C, strain vps1, hits give low values 0.987 | S. cerevisiae deletion strains, locus YLR039C, strain RIC1, hits give low values 1.02 | S. cerevisiae deletion strains, locus YLR058C, strain SHM2, hits give low values 1.02 | S. cerevisiae deletion strains, locus YLR102C, strain apc9, hits give low values 1.01 | S. cerevisiae deletion strains, locus YLR262C, strain YPT6, hits give low values 0.985 | S. cerevisiae deletion strains, locus YLR268W, strain sec22, hits give low values 0.981 | S. cerevisiae deletion strains, locus YLR330W, strain CHS5, hits give low values 1 | S. cerevisiae deletion strains, locus YLR371W, strain rom2, hits give low values 0.987 | S. cerevisiae deletion strains, locus YLR418C, strain cdc73, hits give low values 1.03 | S. cerevisiae deletion strains, locus YML016C, strain PPZ1, hits give low values 1.01 | S. cerevisiae deletion strains, locus YML032C, strain rad52, hits give low values 1 | S. cerevisiae deletion strains, locus YML124C, strain tub3, hits give low values 0.998 | S. cerevisiae deletion strains, locus YMR078C, strain ctf18, hits give low values 1 | S. cerevisiae deletion strains, locus YMR223W, strain ubp8, hits give low values 1 | S. cerevisiae deletion strains, locus YMR307W, strain GAS1, hits give low values 0.916 | S. cerevisiae deletion strains, locus YNL067W, strain RPL9B, hits give low values 1.05 | S. cerevisiae deletion strains, locus YNL233W, strain BNI4, hits give low values 1.02 | S. cerevisiae deletion strains, locus YNL250W, strain rad50, hits give low values 1.02 | S. cerevisiae deletion strains, locus YNL271C, strain bni1, hits give low values 1.01 | S. cerevisiae deletion strains, locus YNL298W, strain CLA4, hits give low values 1.01 | S. cerevisiae deletion strains, locus YNL307C, strain MCK1, hits give low values 1.02 | S. cerevisiae deletion strains, locus YNR052C, strain pop2, hits give low values 1.03 | S. cerevisiae deletion strains, locus YOL006C, strain TOP1, hits give low values 0.98 | S. cerevisiae deletion strains, locus YOL012C, strain htz1 0.765 | S. cerevisiae deletion strains, locus YOL147C, strain pex11, hits give low values 1 | S. cerevisiae deletion strains, locus YOR061W, strain CKA2, hits give low values 0.994 | S. cerevisiae deletion strains, locus YOR069W, strain VPS5, hits give low values 1.01 | S. cerevisiae deletion strains, locus YOR136W, strain idh2, hits give low values 1.01 | S. cerevisiae deletion strains, locus YOR144C, strain elg1, hits give low values 0.996 | S. cerevisiae deletion strains, locus YOR184W, strain ser1, hits give low values 0.978 | S. cerevisiae deletion strains, locus YOR316C, strain cot1, hits give low values 1.01 | S. cerevisiae deletion strains, locus YPR119W, strain clb2, hits give low values 1.01 | S. cerevisiae deletion strains, locus YPR141C, strain kar3, hits give low values 1.01 | S. cerevisiae deletion strains, locus YPR163C, strain tif3, hits give low values 1.02 | S. cerevisiae deletion strains, locus YPR167C, strain met16, hits give low values 1.01 | S. cerevisiae deletion strains, strain wtn01, hits give low values 0.975 | S. cerevisiae strains, strain wild type, hits give low values 1
